High-throughput results (PubChem)
MARV entry inh: blocks Marburg virus binding to or entry into cells; AID 540276; Marburg virus pseudotyped entry inhibition, cell reporter; 1.8% of 300,000 active; Potency, µM (top dose mostly 37.8 µM), inactives show top-dose activity change, negative = inhibition, most hits filed as inhibitors; calls by dose curve; tested in HEK293 cells; also: potency is read from the fitted curve at half-maximal effect; % is scaled to controls: 0 for no effect and ±100 for the full control effect
Shiga toxin inh: inhibitors of Shiga toxin in Vero cells | Vero cells, Shiga toxin protein synthesis inhibition reporter | inhibition, % at 38.7 µM | 9.2% of 290,000 active | AID 2315; in the data active = inhibition mostly above about 28%, no sharp cut-off; inactive = mostly below about 43%; also: 0% is about no effect
Lassa entry inh: blocks Lassa virus binding to or entry into cells | 1.2% of 300,000 active | Lassa virus pseudotype entry inhibition, cell reporter | Potency, µM (titrated, usually from 37.9 µM), for the others: top-dose activity change, negative = inhibition, hits mostly inhibitors; calls by dose curve; tested in HEK293 cells; also: potency is read from the fitted curve at half-maximal effect; % is scaled to controls: 0 for no effect and ±100 for the full control effect; nearly all actives have a fitted effect of over 50% in size
Cycloheximide cs: counter-screen for Shiga toxin inhibitors: cycloheximide protein synthesis inhibition; cell reporter, cycloheximide protein synthesis inhibition counterscreen; max response, %; 12% of 300,000 active; in the data active = max response mostly above about 13%, no sharp cut-off; inactive = mostly below about 14%; also: read at 38.3 µM for the half of the compounds with a filed dose; 0% is about no effect
* = called active by the depositor; ? = inconclusive; / = no result given; + = active, no number; [ ] = another dose, or the depositor's remark. Only some compounds are listed: those with a hit (about 12% of all), similar ones and a draw of the others.

SMILES | MARV entry inh | Shiga toxin inh | Lassa entry inh | Cycloheximide cs
O=C(c1cc(COc2ccc(F)cc2Cl)on1)N1CCCC(c2ccccc2)C1 (configuration not stated) | ? | 8.8 | ? | 6.4
COc1ccc(NC(=O)C(C)N2C(=O)c3ccccc3C2=O)cc1S(=O)(=O)N1CCOCC1 (configuration not stated) | 26.3%[46.1 µM] | -4.3 | -5.4%[46.1 µM] | 1.8
COc1ccc(CCNC(=O)CSc2ncc3c(n2)-c2cc(Cl)ccc2N(Cc2ccccc2)S3(=O)=O)cc1OC | / | / | 17.0%[46.1 µM] | /
O=C(Cn1cnc([N+](=O)[O-])n1)N/N=C/c1ccccc1O | ? | -6.4 | ? | -2.8
CN(/N=C/c1ccc(Cl)cc1)c1ncc(Cl)cc1C(F)(F)F | -24.2%[46.1 µM] | 1.3 | ? | 11.4*
CC(=O)N1CCC(N(Cc2ccco2)C(=O)Nc2ccc(Br)cc2F)CC1 | / | / | -9.6%[46.1 µM] | /
CCOC(=O)c1nn(-c2ccc(C)cc2)cc1O | ? | 76.2* | ? | 54.9*
COc1ccc(NC(=O)c2ccc3nc(C)sc3c2)cc1 | ? | 128.8* | -13.0%[46.1 µM] | 64.3*
Cc1ccccc1OCCN1C(=O)NC2(CCc3ccccc32)C1=O (configuration not stated) | -9.7% | -1.2 | 11.0% | -1.5
COc1ccccc1NC(=S)NC(=O)CCc1ccccc1 | ? | 9.7 | ? | 10.5
COC(=O)[C@@](NC(C)=O)(Nc1ccccn1)C(F)(F)F | 4.4% | / | / | /
COc1cccc(OC)c1OC[C@H](C)CNC[C@@H]1CCCO1 | -13.3% | / | / | /
Cc1cccc(-c2nc(C#N)c(N3CCC(C)CC3)o2)c1 | -6.2%[46.1 µM] | -8.8 | 18.8%[46.1 µM] | 1.7
COc1ccc(CN2CCN(Cc3ccccc3C(F)(F)F)CC2)c(OC)c1 | 11.2µM* | -6.8 | ? | -3.9
Fc1ccccc1/C=N/N1CCN(Cc2ccccc2Cl)CC1 | 7.1% | / | -2.0% | 19.1*
Cc1ccc(SCCCCN2CCNCC2)cc1 | ? | + | 28.7% | 36.9*
Cc1cc(N2CCC(C)CC2)nc(NCc2ccccc2)n1 | ? | 9.5 | 18.4µM* | -4.6
Cc1nn(-c2ccc(Cl)cc2)c(=O)c2ccccc12 | 6.1% | 98.0* | ? | 48.4*
COc1ccc(NC(=O)CN2CCC(C(N)=O)(N3CCCCC3)CC2)c(OC)c1 | 3.2%[46.1 µM] | -1.8 | 2.0% | -1.3
COc1ccccc1/C=C1\CCC(C2CCCC2)C1=O (configuration not stated) | / | 43.0* | / | 34.2*
CC(C)(C)c1ccc(N2C(=O)Cc3c2nc(N)c(C#N)c3N)cc1 | ? | 42.9 | 11.4% | 35.0*
Cc1ccc(NC(=O)N2CCCCCC2)cc1 | 12.4%[46.1 µM] | 83.7* | 11.8%[46.1 µM] | 35.8*
NC(=O)c1ccc(NC(=O)C2CCCC2)cc1 | -11.0% | / | 10.3% | 6.1
CN(C)S(=O)(=O)c1cc(NC(=O)CN2CCCc3ccccc32)ccc1Cl | ? | 13.8 | ? | 12.1
COC1CCC(OC2CC(C3(C)CCC4(CC(O)C(C)C(C(C)/C=C(\C)C(=O)C(C)CC(C)C(=O)O)O4)O3)OC3(OC(C4OC(O)(CO)C(C)CC4C)CC3C)C2C)OC1C (configuration not stated) | ? | / | 0.316µM* | /
SMILES | MARV entry inh | Shiga toxin inh | Lassa entry inh | Cycloheximide cs
CC(C)(C)C(=O)NC(=S)Nc1cccc(C(=O)O)c1 | ? | 83.9* | 3.0%[46.1 µM] | 45.3*
CC(=O)c1sc(N/N=C\c2ccccc2O)nc1C | ? | 40.2 | ? | 30.2*
O=C(O)c1ccc2c(c1)C(=O)N([C@H](Cc1ccc(C(F)(F)F)cc1)C(=O)O)C2=O | / | -6.2 | / | -1.8
O=C(Nc1nccs1)c1ccc2c(=O)n3c(nc2c1)CCCCC3 | ? | 97.7* | ? | 19.2*
Cc1ccc(CN2CCN(Cc3cccn3-c3nccs3)CC2CCO)cc1 (configuration not stated) | ? | -1.4 | -12.5%[46.1 µM] | 7.5
CCc1ccccc1NC(=O)CCC(=O)c1cccs1 | -5.8%[46.1 µM] | -25.4 | -0.2%[46.1 µM] | -1.6
CCOc1ccc(-n2c(=O)c3c4c(sc3n(CC(=O)NC(C)CC)c2=O)CCC4)cc1 (configuration not stated) | ? | / | 1.3%[46.1 µM] | /
COc1ccc(CCn2c3c(c(=O)[nH]c2=O)C(NC(=O)c2ccccc2F)(C(F)(F)F)C(=O)N3)cc1OC (configuration not stated) | 3.4%[46.1 µM] | / | -1.1%[46.1 µM] | /
COc1ccc(-c2csc(/N=C/N(C)C)n2)cc1OC | -11.1%[46.1 µM] | 42.3 | 7.9% | 17.8*
CCCN1CCC(NC(=O)CC2C(=O)NCCN2Cc2ccccc2C)CC1 (configuration not stated) | / | -5.1 | / | -1.3
CCCC(=O)Nc1cccc(NC(=O)c2ccc3c(c2)OCCO3)c1 | -8.8% | 63.8* | -0.7% | 22.6*
CC(C)(C)c1ccc(C(=O)Nc2ccccc2C(=O)OCc2cc(=O)n3ccsc3n2)cc1 | / | / | 32.2%[46.1 µM] | /
O=C(Nc1c(C(=O)c2ccccc2)oc2ccccc12)c1ccc(F)cc1 | -16.7%[46.1 µM] | / | 8.4%[46.1 µM] | /
CCC(=O)Oc1ccc(C(=O)Nc2cccc(C(=O)c3ccccc3)c2)cc1 | -21.9% | 15.7 | ? | 13.7
C(=N\Nc1nncc2ccccc12)/c1ccccc1 | 12.0% | 73.4* | ? | 50.4*
CCOc1ccc(C(=O)NCCc2cnc[nH]2)cc1 | 0.1%[46.1 µM] | 22.4 | 15.5%[46.1 µM] | 13.3
Cc1c(OC(C)C(=O)NCC2CCC(C(=O)O)CC2)ccc2c(-c3ccccc3)cc(=O)oc12 (configuration not stated) | / | 12.7 | / | -0.2
CCCOc1ccc2nc(NC(=O)OC)[nH]c2c1 | ? | 22.8 | -27.6% | -0.3
CN(C)c1ncnc2c1C(c1ccccc1)C(C)(C)O2 (configuration not stated) | 4.9% | / | 21.0%[46.1 µM] | /
CC(NCc1ccccc1)C1COc2ccccc2O1 (configuration not stated) | -9.3% | -8.7 | -14.3% | -1.4
CSc1sc(C(=O)N2CCCCC2)c(-c2cccs2)c1C#N | 18.0%[14.2 µM] | 2.6 | -12.1% | -0.4
O=[N+]([O-])c1cc(Cl)ccc1Oc1ccc(-c2nnco2)cc1 | 16.9% | -6.8 | 23.4% | 6.6
O=C(NCc1ccncc1)Nc1ccc2c(c1)OCO2 | 14.8%[46.1 µM] | 40.5* | 1.9% | 25.6*
COc1ccc(-c2csc(N(C)C(=O)c3ccco3)n2)cc1 | 10.1% | / | -12.8% | 36.9*
O=C(CSc1nc(Nc2ccccc2)nc(N2CCOCC2)n1)Nc1ccccc1Cl | ? | -3.8 | 4.61µM* | -0.8
SMILES | MARV entry inh | Shiga toxin inh | Lassa entry inh | Cycloheximide cs
Cc1ccc(NC(=O)c2cc3ccccc3oc2=N)cc1 | / | 147.1* | / | 77.4*
Cc1ccc(C(=O)N/C(=C\c2ccc(-c3ccccc3[N+](=O)[O-])o2)C(=O)NCCCN(C)C)cc1 | ? | 15.0 | -2.7%[46.1 µM] | 10.4
CCOC(=O)Cc1nnc(Nc2cc(C)ccc2C)c2ccccc12 | 1.2%[46.1 µM] | 6.5 | -1.2%[46.1 µM] | -2.5
O=C(O)Cc1sc(N/N=C\c2ccccc2)nc1-c1ccccc1 | -1.2%[46.1 µM] | 57.7* | -24.1% | 52.9*
Cn1c(=O)oc2cc(S(=O)(=O)N3CCC(C(=O)N4CCN(c5ccccc5F)CC4)CC3)ccc21 | -0.7%[46.1 µM] | / | -8.2%[46.1 µM] | /
CN(C)CCN(C(=O)c1ccc(S(=O)(=O)N(C)CC2CCCO2)cc1)c1nc2cc3c(cc2s1)OCO3 (configuration not stated) | ? | 9.1 | -1.4% | 24.9*
Cc1ccc(CNC(=O)CCn2cc(-c3ccc(C)cc3)nc2-c2ccncc2)cc1 | / | 1.3 | / | -2.1
CCCCOc1ccc(C(=O)NC(=S)Nc2ccc(CN3CCOCC3)cc2)cc1 | -0.9% | -11.9 | -2.3% | -3.6
Cc1cc(C)c(S(=O)(=O)c2ccccc2)c(=O)[nH]1 | 6.1%[46.1 µM] | 13.3 | 17.1%[46.1 µM] | 18.0*
CN(C)C(=O)CSc1nnc([C@@H](N)Cc2ccccc2)o1 | -10.5% | -4.4 | 4.6% | -0.3
Cc1ccc(-c2c[n+]3c(n2-c2ccccc2)CCC3)cc1 | ? | -9.3 | ? | 1.1
Cc1cc(/C=C2\SC(=O)N(C)C2=O)c(C)n1-c1ccc(O)cc1 | / | 51.0* | / | 34.1*
C/C=C(\C=C\[C@@H](C)C/C=C/CC/C=C/C=C\C[C@@H](OC)/C(C)=C\C=C(C)C)CC(=O)O | / | 25.2 | / | 12.9
CC(C)(C)C(=O)Nc1nc2c(s1)COc1ccccc1-2 | / | 46.0* | / | 19.5*
COC(=O)[C@@H]1[C@@H](c2ccccc2)NC(=O)N(CCc2cc(OC)c(OC)c(OC)c2)[C@@H]1C | -31.0%[14.2 µM] | / | / | /
CC1CCC2(CC1)NC(=O)N(CC(=O)Nc1ccc3c(c1)OCCO3)C2=O (configuration not stated) | 13.6%[46.1 µM] | 70.6* | 3.1% | 41.2*
CC(C)(C)C(=O)Nc1ccc2c(c1)OCCOCCOc1cc(NC(=O)C(C)(C)C)ccc1OCCOCCO2 | ? | 12.8 | ? | -7.5
CCN(CC)c1ccc(C2NC(=O)c3ccccc3N2)cc1 (configuration not stated) | ? | / | 6.31µM* | /
